# CYP2C19 activ = cytochrome P450 2C19 (human) activation. recombinant CYP2C19, luciferin-H EGE luminescence; hits give high values; 0 = fully inhibited enzyme, 1 = untreated enzyme. activation factor at 5 µM. 96,000 tested, under 10 active;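 active = activation factor of at least 2 at 5 µM in the primary screen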;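 also: 0 = wells with 2.5 mM tranylcypromine and 1 = vehicle-only wells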
# sEH act = increases human soluble epoxide hydrolase activity | P34913 | purified human sEH enzymatic activity, activator screen | activation, % at 2 µM | 91,000 compounds, 0.04% hits | AID 717; in the data active = activation above about 37%
# sEH inhibitor = blocks human soluble epoxide hydrolase activity. recombinant human sEH enzymatic activity assay. inhibition, % at 2 µM. 91,000 compounds, 0.34% hits. AID 707; in the data active = inhibition above about 80%
# CYP2C9 act = activators of human CYP2C9; P11712; recombinant CYP2C9, luciferin-H conversion, luminescence; hits give high values; factor 1 = untreated enzyme, 0 = blocked; activation factor at 5 µM; 96,000 compounds, 1.4% hits; AID 1024;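 active = activation factor of 2 or more for CYP2C9 at a 5 µM dose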;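 also: 0 = sulfaphenazole-blocked wells and 1 = vehicle-only wells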
# Target sequence (P11712 whole entry, looked up): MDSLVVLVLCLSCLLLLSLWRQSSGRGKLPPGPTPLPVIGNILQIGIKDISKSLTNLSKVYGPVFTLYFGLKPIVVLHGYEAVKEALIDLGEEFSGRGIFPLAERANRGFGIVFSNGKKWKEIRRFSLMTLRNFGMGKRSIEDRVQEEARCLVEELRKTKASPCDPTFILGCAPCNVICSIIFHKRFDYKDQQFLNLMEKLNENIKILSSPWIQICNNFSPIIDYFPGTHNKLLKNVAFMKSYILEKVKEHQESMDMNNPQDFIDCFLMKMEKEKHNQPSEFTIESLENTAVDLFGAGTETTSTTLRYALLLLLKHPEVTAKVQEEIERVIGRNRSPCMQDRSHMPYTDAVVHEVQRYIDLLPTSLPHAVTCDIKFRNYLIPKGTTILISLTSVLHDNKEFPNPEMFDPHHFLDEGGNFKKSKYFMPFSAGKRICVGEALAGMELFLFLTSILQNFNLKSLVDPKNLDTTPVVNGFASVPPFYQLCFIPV
# CYP2C9 inh = human CYP2C9 inhibition; P11712; CYP2C9 Supersomes, luciferin-H conversion, luminescence; inhibition, % at 5 µM; 96,000 compounds, 20% hits;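 active = blocking of liver enzyme CYP2C9 beyond about 50% at 5 µM, limit read from the data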
# CYP2C19 inhib = blocks human cytochrome P450 2C19 | inhibition, % at 5 µM | 96,000 compounds, 21% hits | CYP2C19 Supersomes, luciferin-H EGE luminescence, 30 min | P33261;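 active = CYP2C19 inhibition above a set limit at 5 µM in the primary screen, cut at about 50% in these data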;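 also: plate controls were negative control wells for no effect and 2.5 mM tranylcypromine positive control for full effect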
# The depositor's hits bear a star; nt = not tested or not shown; ! = repeats disagree. Hits are enriched below; roughly 27% of the tested compounds scored in any of these assays.
SMILES,CYP2C19 activ,sEH act,sEH inhibitor,CYP2C9 act,CYP2C9 inh,CYP2C19 inhib
CCC(C)n1c(SCC(=O)Nc2cc(C)on2)nc2ccccc2c1=O (centres undefined),0.4,nt,nt,0.5,52.2*,61.6*
Cc1ccc(-c2cc(-c3nnc(SCC(=O)NCC(C)C)n3N)c3ccccc3n2)cc1,0.6,-19.4,21.9,0.2,78.2*,38.9
O=C(Nc1cc(Oc2ccccc2)cc([N+](=O)[O-])c1)C12CC3CC(C1)CC(n1cnc(Cl)n1)(C3)C2,0.5,-10.9,11.5,0.3,68.5*,53.7*
CC1(C)Cc2c(c(-c3ccco3)[nH]c(=O)c2C#N)CS1,1.1,nt,nt,1.2,-17.2,-10.9
CCN(CC)c1ccc(C2N(C(=O)N3CCOCC3)CCN2S(=O)(=O)c2ccc(C)cc2)cc1 (centres undefined),0.7,-12.5,14.2,0.6,43.5,26.1
CCCOc1ccc(CSc2nc3ccccc3[nH]2)cc1,0.6,0.9,-0.1,0.1,89.8*,38.7
CCOC(=O)c1ccc2c(c1)C(=O)N(C1CCCCC1)C2=O,1.1,nt,nt,1,-4.9,-6.7
Cc1cc(N2CCN(C/C=C/c3ccccc3)CC2)n2ncnc2n1,0.8,nt,nt,0.5,51.7*,21.0
COc1ccc(C(=O)NNC(=S)NC(=O)c2cc(-c3ccccc3)nc3ccccc23)cc1,0.9,-2.1,7.6,0.6,41.6,7.9
CC1=C(C(=O)N2CCOCC2)C(c2ccsc2)C2=C(CCCC2=O)N1 (centres undefined),1,4.1,-0.3,1.2,-20.4,-3.5
CC(C)(C)C(=O)CC1(O)C(=O)N(Cc2ccccc2)c2ccccc21 (centres undefined),0.3,2.9,-0.5,0.5,54.5*,71.7*
COc1ccnc(Oc2ccccc2)c1C(=O)N/C=N/OCc1ccc(F)cc1Cl,0.3,13.3,-16.1,0.4,56.1*,66.5*
Cc1ccc(Cl)cc1N1CCN(C(=O)C2CCN(S(=O)(=O)c3cccnc3)CC2)CC1,0.4,23.5,-21.8,0.5,54.8*,61.2*
COc1ccc(C(=O)NCC(c2cccnc2)N2CCN(c3ccc(F)cc3)CC2)cc1OC (centres undefined),nt,10.5,-10.8,nt,nt,nt
COc1cc(C2CC(=O)Nc3ccccc3S2)cc(OC)c1OC (centres undefined),0.4,nt,nt,0.7,34.7,63.6*
O=C(CSCc1ccc(Br)cc1)N1CCOCC1,0.1,-4.4,4.6,1,4.5,93.7*
O=C(NNC(=O)c1ccc(SCC2CCCO2)c([N+](=O)[O-])c1)c1ccc(F)cc1 (centres undefined),1,-13.9,16.3,0.8,19.2,-2.9
O=C(c1ccccc1S(=O)(=O)NCc1ccccc1)N1CCCC1,0.1,-6.3,10.2,0.3,66.1*,89.8*
O=C(CSc1cccc2cccc(Cl)c12)OCC(=O)N1CCN(C(=O)c2ccco2)CC1,0.9,2.6,-5.7,1.4,-43.6,9.0
CC1CCCC(C)N1C(=O)Cn1c(=O)sc2ccccc21 (centres undefined),0.3,-0.1,4.3,1,4.3,66.9*
Cc1cc(N2CCN(C(=O)c3ccco3)CC2)n2nc(-c3cccc(F)c3)cc2n1,0.2,6.3,-7.4,0.1,87.5*,83.4*
COc1ccc(-n2ccnc2SCC(=O)NCc2ccc3c(c2)OCO3)cc1,0,1.8,0.6,0.1,94.0*,99.7*
Cc1ccc(S(=O)(=O)C(C#N)c2nc3ccccc3nc2N2CCCCC2)cc1 (centres undefined),0.8,nt,nt,0.9,7.3,17.3
COc1ccc(CNC(=O)c2cc3c(=O)n4ccccc4nc3n(Cc3ccco3)c2=N)cc1,nt,-0.9,1.1,nt,nt,nt
CC(C)CCn1cnc2c(c1=O)c1nc3ccccc3nc1n2Cc1ccc2c(c1)OCO2,0.9,-3.3,2.0,1,4.3,6.7
SMILES,CYP2C19 activ,sEH act,sEH inhibitor,CYP2C9 act,CYP2C9 inh,CYP2C19 inhib
COc1ccc(Nc2nc(C)cc(C)c2C(N)=O)c(OC)c1,0.9,-4.9,6.2,1,1.6,14.7
COc1ccc(Cl)cc1N1C(=O)C2CCCN2C1c1ccc(F)cc1 (centres undefined),0.5,4.1,-5.8,2*,-97.6,49.2
CC1(C)NC(=O)N(CC(O)COc2ccc(N3C(=O)c4ccccc4C3=O)cc2)C1=O (centres undefined),1.1,16.9,-17.4,1,-1.1,-9.3
CCn1cc(C(=O)NCCCOC)c(=O)c2cc(S(=O)(=O)N(C)C3CCCCC3)ccc21,0.7,-7.2,7.2,0.2,76.3*,25.8
O=C1c2cnc3nc(SCc4ccccc4)nn3c2CC2c3ccccc3CCN12 (centres undefined),1.1,9.6,-9.7,0.8,17.2,-8.7
CCOC(=O)N1CCN(C(=O)c2oc(=O)c3ccccc3c2-c2ccc(C)cc2)CC1,0.4,21.5,-19.5,0.4,59.3*,60.3*
Cc1sc(NC(=O)c2ccco2)c(CN2CCN(c3ccccc3)CC2)c1C,0.3,5.5,-4.0,0.2,80.4*,72.1*
C=CCn1c(SCC(=O)NCCOC)nc2scc(-c3ccco3)c2c1=O,0.2,6.7,-6.1,0.2,82.9*,78.4*
O=C(NCCCn1ccnc1)c1ccc(Cl)c(S(=O)(=O)N2CCOCC2)c1,0.6,-13.2,16.6,0,96.8*,36.4
O=C(CCSc1ccc(F)cc1)Nc1ccc(-n2cnnn2)cc1,0.4,-35.5,36.6,0.8,16.0,59.0*
CCN(CC)S(=O)(=O)c1ccc(F)cc1,nt,-6.2,8.9,nt,nt,nt
CCOC(=O)C1CCN(S(=O)(=O)Cc2ccccc2)CC1,0.6,9.6,-12.3,0.3,69.1*,44.6
Cc1sc(NC(=O)CSc2nnc3scc(-c4ccccc4)n23)c(C#N)c1C,0.9,7.0,-3.9,1.1,-13.0,9.7
Cc1ccn2cc(CNS(=O)(=O)c3ccc(Cl)s3)nc2c1,0.7,6.2,-7.0,0.8,22.9,29.7
COc1ccc(S(=O)(=O)N(CC(=O)NCc2ccco2)c2ccccc2)cc1OC,0.1,-7.2,5.6,0.9,8.8,91.2*
CCS(=O)(=O)NCCCCc1ccccc1,0.4,-4.1,8.1,0.8,19.4,60.2*
Cc1ccc(CNC(N)=S)cc1,0.9,5.3,-4.5,1.1,-6.2,6.3
Cc1cc(=O)oc2cc(OCC(=O)N3CCc4ccccc4C3)ccc12,0.5,nt,nt,0.8,24.9,45.1
COc1ccc(NC(=O)c2cc(S(=O)(=O)N3CCS(=O)(=O)CC3)ccc2Cl)cc1,1,9.3,-3.1,0.8,20.7,2.2
CC1=C(C(=O)OC(C)C)C(c2cccnc2)C2=C(CC(C)(C)CC2=O)N1 (centres undefined),nt,-6.1,7.4,nt,nt,nt
CCc1ccc(N(CC(=O)Nc2nc3ccc(C)cc3s2)S(=O)(=O)c2c(C)noc2C)cc1,0.4,3.7,-6.5,0.1,93.0*,58.1*
Cc1nc(SCn2nnc3ccccc3c2=O)nc(C)c1C,0.2,nt,nt,0.9,8.5,75.2*
COc1ccccc1Oc1coc2cc(O)ccc2c1=O,0.9,-5.5,5.8,2*,-95.6,7.0
COc1ccc(OC)c(NC(=O)CSCC(=O)O)c1,0.9,nt,nt,1,-4.5,10.2
O=C(CSc1nnc(SCC(=O)c2ccco2)s1)c1ccco1,1.1,1.6,-2.8,0.9,6.8,-11.0
SMILES,CYP2C19 activ,sEH act,sEH inhibitor,CYP2C9 act,CYP2C9 inh,CYP2C19 inhib
COc1ccc(C(CC(=O)NCCCN2CCOCC2)NS(=O)(=O)c2ccc(C)cc2)cc1 (centres undefined),1.1,4.1,-3.8,1.1,-12.3,-10.9
CCN(CC)S(=O)(=O)c1ccc(NC2c3ccccc3C(=O)N2CCN2CCOCC2)cc1 (centres undefined),1.1,-19.0,18.2,0.9,12.1,-10.0
Cc1ccc(-c2nnc(-c3cccc(NC(=O)c4cccs4)c3)o2)cc1,0.4,-0.8,3.6,0.2,78.2*,55.2*
CC1Cc2nc(SCC(=O)N3CCN(c4ccccc4)CC3)n(C)c(=O)c2S1 (centres undefined),0.3,7.2,-8.3,0.3,70.9*,66.9*
CCC(C)NC(=O)C1CCN(S(=O)(=O)c2cccc3cccnc23)CC1 (centres undefined),0.7,6.5,-4.7,3.2*,-216.9,29.0
Cc1ccc2nc(SCC(=O)c3ccc4c(c3)OCO4)[nH]c2c1,0.6,0.9,0.7,0.3,68.8*,41.1
O=C(Nc1cccnc1)C1(c2ccccc2)CCCC1,0.5,6.1,-2.1,0.5,45.2,52.1*
